Measured values taken from PubChem BioAssay (NCATS).
Results filed as inconclusive are left out. Calls of active or inactive are those of the source. Unless noted, the call rests on the fitted dose curve; in most records, active means well fitted curve in the direction sought with a large enough effect; inconclusive means small, poorly fitted or top-dose-only effect, or another doubt; inactive means no such curve, though single readings can be large; an effect the other way counts as inactive or inconclusive.

Columns and labels:
[1] = AP1 Signaling Pathway (AID 357; active means well fitted curve in either direction with a large enough effect, not every such curve was filed as active;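 further: ME-180 reporter cells stimulated with EGF at its EC50 level; on the % scale 0 is the no-effect control and ±100 the full control effect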)
How it was run: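 First, ME-180 AP-1-bla cells were cultured overnight at 37 °C in low-serum Opti-MEM. Next, titrated compounds with EC50 EGF were incubated 5 hours. Finally, CCF4 was added for 2.5 hours and the 460/530 nm ratio recorded.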

[2] = NFAT Signaling Pathway (AID 444; active means well fitted curve in either direction with a large enough effect, not every such curve was filed as active;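 further: carbachol stimulus at about its EC50 of 1 µM final; on the % scale 0 is the no-effect control and ±100 the full control effect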); conditions: Jurkat NFAT-bla M1, carbachol, beta-lactamase ratio, 5 h; at 17.2 µM (top of the series) unless noted
How it was run: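 Jurkat cells with NFAT-driven β-lactamase reporter and co-expressed M1 receptor, stimulated with carbachol (final 1 uM, ~EC50), compound titration, 5 h at 37 °C. CCF4 loaded 1 h at RT; 460/530 nm ratio gave %activity and AC50.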

[3] = Stat Signaling Pathway (AID 446; active means well fitted curve in either direction with a large enough effect, not every such curve was filed as active;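 further: ME-180 cervical cancer cells given 40 pM IL-6 alongside compound; SIE-controlled beta-lactamase reporter measured as 460/530 nm FRET emission ratio; on the % scale 0 is the no-effect control and ±100 the full control effect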)
How it was run: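 ME-180 cells carrying a SIE-driven beta-lactamase reporter are stimulated with 40 pM IL-6 for 5 h at 37C in the presence of compound. The 460/530 nm FRET substrate ratio is read after 2.5 h at RT. Data are normalised to 300 pM IL-6 and to 125 nM JAK inhibitor controls.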

[4] = molecular target: Glucocorticoid receptor (Homo sapiens) (UniProt P04150); test: GR-GFP Redistribution (AID 450;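 active means compounds whose dose series gives a full or clear partial fitted curve of increased nuclear translocation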; further: potency means the concentration at half of the fitted maximal effect); conditions: U2OS GR-GFP nuclear translocation, laser cytometry, 2 h
Glucocorticoid receptor (Homo sapiens), sequence (P04150 whole entry, looked up, the tested form may be a part): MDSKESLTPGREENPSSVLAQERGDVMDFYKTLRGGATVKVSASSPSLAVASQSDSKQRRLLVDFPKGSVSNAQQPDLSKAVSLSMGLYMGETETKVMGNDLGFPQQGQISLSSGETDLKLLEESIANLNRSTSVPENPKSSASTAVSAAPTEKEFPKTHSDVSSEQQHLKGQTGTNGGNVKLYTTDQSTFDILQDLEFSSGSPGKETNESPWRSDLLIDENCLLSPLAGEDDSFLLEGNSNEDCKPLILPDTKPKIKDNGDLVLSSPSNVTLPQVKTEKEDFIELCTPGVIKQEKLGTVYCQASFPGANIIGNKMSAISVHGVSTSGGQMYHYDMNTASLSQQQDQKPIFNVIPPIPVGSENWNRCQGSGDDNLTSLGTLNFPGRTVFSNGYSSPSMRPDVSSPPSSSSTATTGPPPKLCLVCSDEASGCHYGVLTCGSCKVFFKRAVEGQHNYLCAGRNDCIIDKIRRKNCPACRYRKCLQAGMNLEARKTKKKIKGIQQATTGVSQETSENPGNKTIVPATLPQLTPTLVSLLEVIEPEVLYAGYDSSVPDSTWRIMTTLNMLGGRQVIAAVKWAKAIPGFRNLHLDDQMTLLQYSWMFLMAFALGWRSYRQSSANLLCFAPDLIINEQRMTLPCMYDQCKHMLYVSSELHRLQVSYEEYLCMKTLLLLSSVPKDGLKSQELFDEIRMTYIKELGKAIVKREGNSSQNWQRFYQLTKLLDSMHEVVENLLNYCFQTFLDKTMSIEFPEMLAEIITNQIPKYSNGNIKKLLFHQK

[5] = molecular target: Glucocorticoid receptor (Homo sapiens) (UniProt P04150); test: GR-EFC Redistribution (AID 451; calls by dose curve; further: potency means the concentration at half of the fitted maximal effect); conditions: CHO-K1 GR-EFC translocation, beta-gal luminescence, 2 h
How it was run: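 CHO-K1 cells expressing nuclear EA and GR-ED fragments of b-gal; compounds titrated up to 46 uM final, 2 h at 37 C. GR nuclear translocation read as complemented b-gal luminescence after 1 h RT detection.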

[6] = molecular target: Mitogen-activated protein kinase 10 (Mus musculus) (UniProt Q61831); test: JNK3 AlphaScreen Assay (AID 530; active means well fitted curve in either direction with a large enough effect, not every such curve was filed as active;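 further: kinase came from lysate of stimulated human HepG2 cells; signal reports phosphorylation of biotinylated GST-cJun 1-79 at Ser73 with 10 µM ATP; on the % scale 0 is the no-effect control and ±100 the full control effect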)
How it was run: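 Pre-activated (IL-1β/TNFα) JNK3 in HepG2 lysates phosphorylates biotin-GST-cJun(1-79), 10 uM ATP; anti-phospho-cJun(Ser73) AlphaScreen read at room temperature, pH 7.6 Tris buffer. Compounds pre-incubated 15 min as titrations.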

[7] = molecular target: 3',5'-cyclic-AMP phosphodiesterase 4B (Homo sapiens) (UniProt Q07343); test: qHTS Assay for Inhibitors of PDE-IV (AID 607; active means well fitted activation curve with a large enough effect in the main read-out, with a control signal flat, not every such curve was filed as active; further: % of control where 0% means no effect)
3',5'-cyclic-AMP phosphodiesterase 4B (Homo sapiens), sequence (Q07343 whole entry, looked up): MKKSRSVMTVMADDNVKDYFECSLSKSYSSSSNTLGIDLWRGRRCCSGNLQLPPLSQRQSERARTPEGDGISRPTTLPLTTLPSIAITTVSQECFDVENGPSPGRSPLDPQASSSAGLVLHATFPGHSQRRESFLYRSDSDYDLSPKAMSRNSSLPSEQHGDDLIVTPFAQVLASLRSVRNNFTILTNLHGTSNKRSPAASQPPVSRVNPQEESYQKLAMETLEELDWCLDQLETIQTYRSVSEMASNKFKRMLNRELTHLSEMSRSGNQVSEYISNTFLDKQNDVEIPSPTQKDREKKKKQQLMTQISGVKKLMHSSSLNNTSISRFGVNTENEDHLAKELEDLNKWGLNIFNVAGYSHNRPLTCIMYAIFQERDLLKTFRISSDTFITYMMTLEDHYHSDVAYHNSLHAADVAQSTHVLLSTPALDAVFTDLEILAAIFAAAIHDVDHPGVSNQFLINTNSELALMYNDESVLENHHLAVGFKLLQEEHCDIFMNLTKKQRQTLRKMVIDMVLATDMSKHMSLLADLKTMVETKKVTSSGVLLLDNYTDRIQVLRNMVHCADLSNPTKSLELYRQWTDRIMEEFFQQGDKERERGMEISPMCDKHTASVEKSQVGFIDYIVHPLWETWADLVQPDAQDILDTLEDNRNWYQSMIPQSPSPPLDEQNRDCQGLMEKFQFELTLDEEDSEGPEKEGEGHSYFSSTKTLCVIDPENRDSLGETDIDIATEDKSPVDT
How it was run: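 HEK293 ACTOne cells with CNG channel (1000/well), endogenous PDE4; membrane potential dye, compounds up to 22.9 uM final. Fluorescence Ex 535/Em 590; RO 20-1724 (100 uM final) as reference.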

[8] = qHTS Assay for Lipid Storage Modulators (AID 1519; calls by dose curve); conditions: Drosophila S3 cells, BODIPY lipid droplet/cell ratio, laser cytometry, cells loaded with oleic acid; for activity change, negative = inhibition: at 25.7 µM (top of the series)
How it was run: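 Cells seeded at 5,000 per well were treated with compounds over a concentration series and loaded with oleic acid (400 uM, as added). Lipid droplet fluorescence (488 nm excitation, 500-530 nm channel) was read by laser-scanning cytometry and normalized to 20 uM Triacsin C.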

[9] = molecular target: ATP-dependent 6-phosphofructokinase (Trypanosoma brucei brucei) (UniProt O15648); test: qHTS Assay to Find Inhibitors of T. brucei phosphofructokinase: hit validation (AID 492961)
ATP-dependent 6-phosphofructokinase (Trypanosoma brucei brucei), sequence (O15648 whole entry, looked up): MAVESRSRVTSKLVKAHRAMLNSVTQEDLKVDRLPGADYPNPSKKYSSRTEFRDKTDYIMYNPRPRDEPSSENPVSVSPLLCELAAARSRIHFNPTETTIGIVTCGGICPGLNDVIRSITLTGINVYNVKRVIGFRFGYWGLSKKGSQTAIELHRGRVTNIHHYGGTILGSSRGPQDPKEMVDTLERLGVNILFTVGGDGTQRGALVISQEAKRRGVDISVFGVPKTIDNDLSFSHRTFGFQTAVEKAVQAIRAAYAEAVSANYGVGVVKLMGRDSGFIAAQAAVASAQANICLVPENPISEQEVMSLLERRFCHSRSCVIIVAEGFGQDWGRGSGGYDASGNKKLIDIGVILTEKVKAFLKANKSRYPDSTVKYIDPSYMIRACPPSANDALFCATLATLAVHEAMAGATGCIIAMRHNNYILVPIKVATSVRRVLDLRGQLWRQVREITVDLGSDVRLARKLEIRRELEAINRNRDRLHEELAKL
How it was run: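 Inhibition of parasite PFK is measured as reduced ADP formation, quantified via luciferase after ATP depletion. Assay used 0.1 mM ATP, 0.5 mM F6P, 1.25 nM enzyme, 45 min incubation.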

[10] = molecular target: Ubiquitin carboxyl-terminal hydrolase 1 (Homo sapiens) (UniProt O94782); test: Inhibitors of USP1/UAF1: Pilot qHTS (AID 504865);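 further: rhodamine fluorescence freed from ubiquitin-rhodamine substrate followed over time; top concentration of the series differs between compounds; on the % scale 0 is the no-effect control and ±100 the full control effect; nearly all actives have a fitted effect of over 35% in size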
Ubiquitin carboxyl-terminal hydrolase 1 (Homo sapiens), sequence (O94782 whole entry, looked up): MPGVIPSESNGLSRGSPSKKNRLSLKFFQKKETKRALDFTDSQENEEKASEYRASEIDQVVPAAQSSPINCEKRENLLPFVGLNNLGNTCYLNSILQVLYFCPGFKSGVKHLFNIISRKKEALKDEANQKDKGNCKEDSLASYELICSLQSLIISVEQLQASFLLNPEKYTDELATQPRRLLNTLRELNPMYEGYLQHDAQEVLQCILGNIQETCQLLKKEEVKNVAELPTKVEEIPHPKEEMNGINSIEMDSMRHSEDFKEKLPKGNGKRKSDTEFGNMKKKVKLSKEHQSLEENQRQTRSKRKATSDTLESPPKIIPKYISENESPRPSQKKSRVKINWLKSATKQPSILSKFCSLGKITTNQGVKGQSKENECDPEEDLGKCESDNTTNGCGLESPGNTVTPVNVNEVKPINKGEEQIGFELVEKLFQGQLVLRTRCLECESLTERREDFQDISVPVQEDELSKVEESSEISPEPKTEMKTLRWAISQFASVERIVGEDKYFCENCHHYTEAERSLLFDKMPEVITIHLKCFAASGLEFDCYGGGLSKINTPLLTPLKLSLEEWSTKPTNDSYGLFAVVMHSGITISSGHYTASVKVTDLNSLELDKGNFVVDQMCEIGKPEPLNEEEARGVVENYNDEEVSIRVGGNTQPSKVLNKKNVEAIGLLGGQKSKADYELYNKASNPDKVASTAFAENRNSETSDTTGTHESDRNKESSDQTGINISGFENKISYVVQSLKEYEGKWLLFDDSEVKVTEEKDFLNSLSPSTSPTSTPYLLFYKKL
How it was run: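 USP1/UAF1 complex (1nM) preincubated with compound 15 min at room temperature, then Ub-Rho substrate (150nM final) added. Fluorescence read kinetically at 480/540 nm, 6 reads every 60 seconds. Buffer: 50mM HEPES pH 7.8, 0.5mM EDTA, 0.1 mg/ml BSA, 1mM TCEP, 0.01% Tween-20.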

[11] = S16 Schwann cell PMP22 intronic element firefly luciferase assay (AID 624032);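 further: plate controls were DMSO for no effect and PTC124 positive control mean for full effect; nearly all actives have a fitted effect of over 30% in size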
How it was run: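 Rat S16 Schwann cells stably carrying firefly luciferase driven by a PMP22 intronic element, in 10% FBS, treated 24 h at 37 C. ONE-Glo luminescence normalized to PTC124 control and DMSO (0%); curves classed by r2, magnitude and activity.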

[12] = qHTS profiling for inhibitors of Plasmodium falciparum proliferation (AID 504749);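 further: 0% = DMSO vehicle and full inhibition = artemisinin control; nearly all actives have a fitted effect of over 60% in size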; conditions: P. falciparum in erythrocytes, SYBR Green DNA, 72 h
How it was run: (§1)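 P. falciparum-infected erythrocytes (0.3% parasitemia, 2.5% hematocrit) incubated with compound 72 h at 37 C, 5% CO2. Parasite DNA detected by SYBR Green after lysis, overnight at room temperature; normalised to 0.29 uM artemisinin and DMSO.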

[13] = test system: C2A; test: as above; conditions: P. falciparum in erythrocytes, SYBR Green DNA, 72 h; series mostly up to 12.8 µM
How it was run: as §1

[14] = test system: CP201; test: as above; conditions: P. falciparum in erythrocytes, SYBR Green DNA, 72 h; series mostly up to 12.8 µM
How it was run: as §1

[15] = test system: CP238; test: as above; conditions: P. falciparum in erythrocytes, SYBR Green DNA, 72 h; series mostly up to 12.8 µM
How it was run: as §1

[16] = test system: CP250; test: as above; conditions: P. falciparum in erythrocytes, SYBR Green DNA, 72 h; series mostly up to 12.8 µM
How it was run: as §1

[17] = test system: FAB9; test: as above; conditions: P. falciparum in erythrocytes, SYBR Green DNA, 72 h; series mostly up to 12.8 µM
How it was run: as §1

[18] = test system: JCK; test: as above; conditions: P. falciparum in erythrocytes, SYBR Green DNA, 72 h; series mostly up to 12.8 µM
How it was run: as §1

[19] = test system: PC49; test: as above; conditions: P. falciparum in erythrocytes, SYBR Green DNA, 72 h; series mostly up to 12.8 µM
How it was run: as §1

[20] = test system: SC27B; test: as above; conditions: P. falciparum in erythrocytes, SYBR Green DNA, 72 h; series mostly up to 12.8 µM
How it was run: as §1

[21] = measured here: cell count channel max response
[22] = measured here: lipid channel max response
[23] = at 12.8 µM (top of the series), parasite line A
[24] = at 12.8 µM (top of the series), parasite line B

CCCCC[C@H](O)/C=C\[C@@H]1[C@H](O)CC(=O)[C@@H]1CCCCCCC(=O)O
inactive: outcome [1] | activity change, negative = inhibition [2] -1.09% | outcome [3] | Potency [4] > 20.6 µM | Potency [5] > 20.6 µM | Potency [6] | outcome [7] | activity change, negative = inhibition [8] -3.38% | outcome [9] | Potency [10] | Potency [11] | activity, negative = inhibition [12, 23] 8.32% | activity, negative = inhibition [12, 24] 1.76% | Potency [13] | Potency [14] | Potency [15] | Potency [16] | Potency [17] | Potency [18] | Potency [19] | Potency [20]
-5.83%: max response [8, 21]
-11.1%: max response [8, 22]

CCCC(=O)Nc1ccc(OC[C@@H](O)CNC(C)C)c(C(C)=O)c1
inactive: outcome [1] | activity change, negative = inhibition [2] -10.7% | outcome [3] | Potency [4] > 20.6 µM | Potency [5] > 20.6 µM | Potency [6] | outcome [7] | activity change, negative = inhibition [8] -2.69% | outcome [9] | Potency [10] | Potency [11]
-3.96%: max response [8, 22]
-0.4%: max response [8, 21]

C[C@@H]1[C@H](C)CC[C@@]2(C(=O)O)CC[C@]3(C)C(=CC[C@H]4[C@@]5(C)CC[C@@H](O)C(C)(C)[C@@H]5CC[C@@]43C)[C@@H]12
-11%: max response [8, 22]
inactive: outcome [1] | activity change, negative = inhibition [2] -17.6% | outcome [3] | Potency [4] > 20.6 µM | Potency [5] > 20.6 µM | Potency [6] | outcome [7] | activity change, negative = inhibition [8] -4.31% | Potency [10]
-6.67%: max response [8, 21]

C[C@H]1[C@@H](O)[C@@H](C)\C=C/C=C\C=C/C=C\C=C/C=C\C=C/[C@@H](O[C@H]2O[C@@H](C)[C@@H](O)[C@@H](N)[C@@H]2O)C[C@@H]2O[C@](O)(C[C@@H](O)C[C@@H](O)[C@@H](O)CC[C@@H](O)C[C@@H](O)CC(=O)O[C@H]1C)C[C@@H](O)[C@H]2C(=O)O (stereo in doubt)
3.85%: max response [8, 22]
0.724%: max response [8, 21]
inactive: outcome [1] | activity change, negative = inhibition [2] -11.5% | outcome [3] | Potency [4] > 20.6 µM | Potency [5] > 20.6 µM | Potency [6] | outcome [7] | activity change, negative = inhibition [8] 3.52% | Potency [10]

CN[C@@H]1[C@H](O[C@H]2[C@@H](O[C@@H]3[C@@H](O)[C@@H](O)[C@@H](N=C(N)N)[C@@H](O)[C@@H]3N=C(N)N)O[C@@H](C)[C@]2(O)CO)O[C@H](CO)[C@@H](O)[C@@H]1O
-12.5%: max response [8, 22]
inactive: outcome [1] | activity change, negative = inhibition [2] 1.68% | outcome [3] | Potency [4] > 20.6 µM | Potency [5] > 20.6 µM | Potency [6] | activity change, negative = inhibition [8] -1.28% | Potency [10]
-9.77%: max response [8, 21]

CC(=O)O[C@H]1C[C@@]2(C)[C@H](C[C@@H](O)[C@H]3[C@@]4(C)CC[C@@H](O)[C@@H](C)[C@H]4CC[C@@]32C)C1=C(CCC=C(C)C)C(=O)O
inactive: outcome [1] | activity change, negative = inhibition [2] -11.2% | outcome [3] | Potency [4] > 20.6 µM | Potency [5] > 20.6 µM | Potency [6] | activity change, negative = inhibition [8] -3.43% | outcome [9] | Potency [10] | Potency [11] | activity, negative = inhibition ([12]; at 28.7 µM (top of the series), parasite line A) 7.93% | activity, negative = inhibition ([12]; at 28.7 µM (top of the series), parasite line B) 2.16% | Potency [13] | Potency [14] | Potency [15] | Potency [16] | Potency [17] | Potency [18] | Potency [19] | Potency [20]
-6.42%: max response [8, 22]
-3.61%: max response [8, 21]

O=C(/C=C\c1ccc(O)c(O)c1)O[C@@H]1C[C@](O)(C(=O)O)C[C@@H](O)[C@@H]1O
1.17%: max response [8, 21]
inactive: outcome [1] | activity change, negative = inhibition [2] -0.271% | outcome [3] | Potency [4] > 20.6 µM | Potency [5] > 20.6 µM | Potency [6] | outcome [7] | activity change, negative = inhibition [8] 2.29% | Potency [10]
3.23%: max response [8, 22]

O[C@@](CCN1CCCC1)(c1ccccc1)C1CCCCC1
active: activity change, negative = inhibition [2] -61.1%
-8.38%: max response [8, 21]
-9.51%: max response [8, 22]
inactive: outcome [1] | outcome [3] | Potency [4] > 20.6 µM | Potency [5] > 20.6 µM | Potency [6] | activity change, negative = inhibition [8] -0.986% | outcome [9] | Potency [10] | Potency [11] | activity, negative = inhibition [12, 23] -9.23% | Potency [13] | Potency [15] | Potency [16] | Potency [17] | Potency [18] | Potency [20]

CC1(C)O[C@@H]2C[C@H]3[C@H]4C[C@H](F)C5=CC(=O)CC[C@]5(C)[C@@H]4[C@H](O)C[C@]3(C)[C@]2(C(=O)CO)O1
active: Potency [4] 0.00126 µM | Potency [5] 0.0188 µM
-9.46%: max response [8, 21]
-9.41%: max response [8, 22]
inactive: outcome [1] | activity change, negative = inhibition [2] -4.77% | outcome [3] | Potency [6] | outcome [7] | activity change, negative = inhibition [8] -1.62% | outcome [9] | Potency [10] | Potency [11] | activity, negative = inhibition [12, 23] -10.9% | activity, negative = inhibition [12, 24] -1.91% | Potency [13] | Potency [14] | Potency [15] | Potency [16] | Potency [17] | Potency [18] | Potency [19] | Potency [20]

COCCOC(=O)C1=C(C)NC(C)=C(C(=O)OC(C)C)[C@H]1c1cccc([N+](=O)[O-])c1
inactive: outcome [1] | activity change, negative = inhibition [2] -10.3% | outcome [3] | Potency [4] > 20.6 µM | Potency [5] > 20.6 µM | Potency [6] | outcome [7] | activity change, negative = inhibition [8] -3.07% | Potency [10]
-5.25%: max response [8, 21]
-6.94%: max response [8, 22]

CC(=O)O[C@]1(C(C)=O)CC[C@@H]2[C@@H]3C=C(C)C4=CC(=O)CC[C@@]4(C)[C@H]3CC[C@]21C
active: Potency [4] 0.00312 µM | Potency [5] 0.0557 µM
inactive: outcome [1] | activity change, negative = inhibition [2] -7.69% | outcome [3] | Potency [6] | outcome [7] | activity change, negative = inhibition [8] -3.56% | outcome [9] | Potency [11] | activity, negative = inhibition [12, 23] -0.563% | activity, negative = inhibition [12, 24] 2.77% | Potency [13] | Potency [14] | Potency [15] | Potency [16] | Potency [17] | Potency [18] | Potency [19] | Potency [20]
-20.2%: max response [8, 21]
-22%: max response [8, 22]

c1ccc(CNc2ncnc3nc[nH]c23)cc1
inactive: outcome [1] | activity change, negative = inhibition [2] 7.66% | outcome [3] | Potency [4] > 20.6 µM | Potency [5] > 20.6 µM | Potency [6] | outcome [7] | activity change, negative = inhibition [8] -0.17% | Potency [10]
-12.9%: max response [8, 22]
-13.8%: max response [8, 21]
